VACV Venus inh: qHTS for Stage-Specific Inhibitors of Vaccinia Orthopoxvirus: Venus Reporter Primary qHTS; Vaccinia virus Venus reporter expression, fluorescence; Potency, µM (titrated, usually from 36.5 µM), inactives show at the highest dose activity change, negative = inhibition, most hits filed as inhibitors; actives 0.46% (n = 330,000); AID 720580, 2013; calls by dose curve; tested in A549 cells; further: on the % scale 0 is the no-effect control and ±100 the full control effect; nearly all actives have a fitted effect of over 30% in size
Pf growth 48h: Primary qHTS for delayed death inhibitors of the malarial parasite plastid, 48 hour incubation; P. falciparum luciferase growth in erythrocytes, 48 h; Potency, µM (series often up to 28.7 µM), for the others: at the highest dose activity change, negative = inhibition, most hits filed as inhibitors; actives 5.9% (n = 310,000); AID 504832, 2011; further: on the % scale 0 is the no-effect control and ±100 the full control effect
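First compound was added to culture medium, then infected red cells at 0.1% parasitemia and 2% hematocrit (final). After incubation at 37 C under 5% CO2, luciferase detection reagent was dispensed and light output recorded.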
Pf growth 96h: Primary qHTS for delayed death inhibitors of the malarial parasite plastid, 96 hour incubation; actives 6.9% (n = 320,000); Potency, µM (doses to about 28.7 µM), for inactives: top-dose activity change, negative = inhibition, hits mostly inhibitors; P. falciparum luciferase reporter growth, 96 h; further: on the % scale 0 is the no-effect control and ±100 the full control effect
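Two parasite generations (96 h, 37 C, 5% CO2) of compound exposure in infected erythrocytes (0.05% parasitemia, 2% hematocrit). Luciferase-reporter P. falciparum; decreased luminescence indicates inhibited growth, aimed at apicoplast-acting delayed death.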
VACV mCherry inh: qHTS for Stage-Specific Inhibitors of Vaccinia Orthopoxvirus: mCherry Reporter Primary qHTS; Vaccinia virus mCherry reporter infection, fluorescence; Potency, µM (doses to about 36.5 µM), for the others: at the top dose activity change, negative = inhibition, hits mostly inhibitors; AID 720579, 2013; actives 0.63% (n = 310,000); calls by dose curve; tested in A549 cells; further: on the % scale 0 is the no-effect control and ±100 the full control effect; nearly all actives have a fitted effect of over 35% in size
HCV inh: qHTS Assay for Inhibitors of Hepatitis C Virus (HCV); Huh7.5.1 HCVcc-Cre infection, luciferase reporter, 44 h; Potency, µM (doses to about 41.8 µM), without a hit: at the highest dose activity change, negative = inhibition, usual class: inhibitors; actives 3.4% (n = 340,000); AID 651820, 2012; further: on the % scale 0 is the no-effect control and ±100 the full control effect
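Infectious HCVcc-Cre (~0.5 moi) was added to cells just after compound, with cells seeded 4 h earlier at 1,000 per well. Luciferase activity after 44 h culture reported infection; substrate was incubated 15 min at room temperature before reading.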
NS1 function inh: qHTS Assay for Inhibitors of Influenza NS1 Protein Function; Potency, µM (doses to about 46.1 µM), without a hit: at the top dose activity, positive = more growth; actives 0.4% (n = 270,000); calls by dose curve; further: actives are rising curves; nearly all actives have a fitted effect of over 50% in size
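Recovery from NS1-induced slow growth read by OD600 in budding yeast switched to galactose assay medium (pH 6.0, -URA) at 1:100 dilution. Compound 23 nl per well; the matching strain lacking NS1 serves as control.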
Active calls of the source: *; i = inactive; u = inconclusive; x = not tested or not shown; ! = not active in a repeat. Hits are enriched below; roughly 11% of the tested compounds scored in any of these assays. Unless noted, the call rests on the fitted dose curve; in most records, active means well fitted inhibition curve with a large enough effect; inconclusive means small, poorly fitted or top-dose-only effect, or another doubt; inactive means no such curve, though single readings can be large or run the other way. Potency means the concentration at half of the fitted maximal effect.

SMILES | VACV Venus inh | Pf growth 48h | Pf growth 96h | VACV mCherry inh | HCV inh | NS1 function inh
Cc1nn(C)c(N)c1-c1ccccc1 | -13.5% | -4.5% | 0.0% | -12.5% | 7.1% | x
Cc1cc(C)cc(NC(=O)C2CCN(S(=O)(=O)c3ccc4c(c3)oc(=O)n4C)CC2)c1 | -14.3% | x | x | -2.3% | x | x
COc1ccccc1N1CCN(C(=O)c2sc3nc(-c4ccccc4)cn3c2C)CC1 | u | u | -4.6% | u | 11.2µM*! | 2.6%
COc1ccccc1NC(=O)N1CCN(C(=O)Nc2ccccc2OC)CC1 | -6.0% | -13.9% | 31.7% | -13.7% | 3.4% | -1.5%
Cc1ccc(S(=O)(=O)N2CCN(C(=O)N3CCOCC3)C2c2ccc(N(C)C)cc2)cc1 (stereo not drawn) | x | 8.4% | 3.2% | x | 15.4% | -53.5%
O=C(NCc1ccc(OC(F)(F)F)cc1)C1CC(c2c(Cl)cccc2Cl)=NO1 (stereo not drawn) | -2.8% | 1.31µM* | 36.4% | -23.2% | u | 1.1%
CCN(Cc1cccs1)C(=O)CN1CCN(S(=O)(=O)c2ccc3c(c2)OCCCO3)CC1 | -17.9% | -5.2% | u | -7.0% | -22.4% | x
COc1ccc(NC(=O)CN(Cc2ccccc2)Cc2ccccc2)cc1S(N)(=O)=O | -15.0% | u | u | -3.1% | 21.2% | -23.6%
COc1cccc2cc(C(=O)C3=C(O)C(=O)N(CCN(C)C)C3c3ccc(F)cc3)oc12 (stereo not drawn) | 1.1% | x | 30.8% | -3.2% | -9.6% | 5.7%
COc1ccc(NC(=O)CSc2nc3ccc(Nc4nc(N5CCOCC5)nc(N5CCOCC5)n4)cc3s2)cc1 | x | u | u | x | 10µM* | 11.3%
O=C(c1ccc(Oc2ccc([N+](=O)[O-])cc2)cc1)N1CCCCCC1 | -12.7% | 26.3% | 2.7% | i | 25.1µM* | -39.1%
CC[C@@]12C(=O)N(c3ccc(OC)cc3)C(=O)N1[C@H](c1ccc(Cl)cc1)[C@@H]1C(=O)N(C3CCCCC3)C(=O)[C@@H]12 | u | u | u | -10.1% | 19.3% | 16.4%
CCC(=O)N1CCN(c2ccc(Cl)cc2NC(=O)c2ccc([N+](=O)[O-])o2)CC1 | u | u | 10.4µM* | u | -9.1% | 14.1%
Cc1coc2cc3oc(=O)cc(C)c3cc12 | -8.6% | 38.0% | 26.6% | -11.0% | u | 4.2%
COc1ccc(NC(=O)c2cc(S(=O)(=O)N3CCOCC3)ccc2C)cc1S(=O)(=O)N1CCCCC1 | x | x | x | x | -27.1% | x
S=c1[nH]ncn1/N=C/c1cccc(Oc2ccccc2)c1 | -16.9% | 12.8% | x | -12.3% | 7.6% | -78.2%
COc1ccc(/C(O)=C2/C(=O)C(=O)N(CCCC(=O)O)C2c2ccc(OC)cc2)cc1 (stereo not drawn) | -18.5% | u | 108.3% | -20.0% | -4.6% | 7.8%
COc1ccc(Cc2nnc(-c3ccccc3)o2)cc1 | 10.6% | 117.8% | 11.7µM* | -10.5% | 3.2% | x
CCOc1ccc(Cn2nnc(C(=O)NCc3ccc(OC)cc3)c2N)cc1 | x | 10.3% | 0.928µM* | x | 3.5% | 11.4%
COc1ccc(C(=O)n2nc(C)c(Br)c2C)cc1 | x | u | 0.465µM* | x | 1.8% | 2.1%
O=C(CCN1C(=O)c2ccccc2S1(=O)=O)Nc1cccc(F)c1 | 5.1% | -24.1% | 5.4% | -2.3% | -16.2% | x
N=C1/C(=C/c2ccc(OCc3ccccc3)cc2)C(=O)N=C2SC(CC(=O)N3CCOCC3)=NN12 | -3.0% | 25.2% | 50.0% | -17.1% | 15.4% | -50.4%
O=C1NC(c2ccc3c(c2)OCO3)Oc2ccccc21 (stereo not drawn) | -16.2% | 52.3% | 5.22µM* | -3.9% | x | 6.9%
COC(=O)c1c(NC(=O)Cc2ccccc2)sc2c1CCN(C(C)C)C2 | -22.7% | -8.0% | 33.7% | u | u | 3.4%
O=C(Nc1ccccc1)NN(C(=O)CCl)c1ccccc1 | u | 13.1µM* | u | u | u | 10.5%
SMILES | VACV Venus inh | Pf growth 48h | Pf growth 96h | VACV mCherry inh | HCV inh | NS1 function inh
COC(=O)C1=C(CSc2nc3c(cc2C#N)CN(C)CC3)OC(N)=C(C#N)C1c1ccc(F)cc1 (stereo not drawn) | x | 9.28µM* | u | x | u | 29.4%
COc1ccc(C(=O)NC(=S)N(C)C2CCCCC2)cc1 | x | -10.9% | 11.7µM* | x | 15.9% | 3.5%
COc1ccc(CNC(=O)Cc2c(C)c3c(cc(C)c4c(C)coc43)oc2=O)cc1OC | 3.9% | x | x | -5.2% | x | x
COc1ccc(OC)c(Nc2nc(C)nc3c2oc2ccccc23)c1 | u | u | u | -1.1% | -22.4% | -11.5%
COc1ccccc1N1CCN(C(c2ccc(Cl)cc2)c2nnnn2C(C)(C)C)CC1 (stereo not drawn) | 7.8% | 6.57µM* | u | x | u | u
CC(Cc1ccccn1)NC(=O)CCc1nnc(C2CCCCC2)o1 (stereo not drawn) | 0.5% | 0.0% | 13.1µM* | -27.1% | 1.9% | -1.1%
CCOc1ccc(-n2c(=O)c3c(C)c(C)sc3n(CC(=O)N3CCC(C)CC3)c2=O)cc1 | -14.5% | x | x | -20.3% | x | x
CCN(CC)S(=O)(=O)c1cccc(NC(=O)C(=O)c2c(-c3ccccc3)cc3ccccn23)c1 | -20.7% | x | 7.38µM* | u | u | 0.4%
CC(C)CCNC(=S)NC1CCCC1 | x | -19.9% | 36.6% | x | -7.2% | -38.4%
CCOC(=O)[C@H]1[C@H]2COc3ccc(OC)cc3[C@@H]2N2C(=O)CN(Cc3ccc(OC)cc3)C(=O)[C@@]12C | 2.0% | 6.57µM* | u | i | -9.4% | x
COCCCNCCCCOc1cccc(Br)c1 | -8.3% | 1.7% | u | i | u | 8.4%
COc1ccc(C(C(=O)NC2CCCCC2)N(C(=O)CCl)c2ccc(Cl)cc2)cc1 (stereo not drawn) | -26.1% | -4.6% | 3.7µM* | -10.5% | 0.562µM* | -6.3%
Cc1cc(C)cc(NS(=O)(=O)c2ccc3[nH]cc(C(=O)NCCc4ccccc4)c(=O)c3c2)c1 | -11.2% | x | x | -16.8% | x | x
Cc1ccc(CNc2ncnc3cc(Cl)ccc23)cc1 | x | u | u | x | 11.2µM* | -52.9%
COc1ccc(NC(=O)C2(C)Cc3c(-c4ccccc4)ccnc3O2)cn1 (stereo not drawn) | -26.8% | x | x | u | x | x
CCCC(=O)Nc1nnc(-c2ccco2)s1 | -4.5% | 54.7% | 13.1µM* | x | -4.3% | -19.4%
O=C(NNc1nc(-c2ccccc2)cs1)c1ccc(F)cc1 | -3.8% | 11.7µM* | 9.28µM* | i | -18.5% | x
Cc1cc(N)n(-c2cc(C)c3ccccc3n2)n1 | -9.8% | 445.2% | i | u | -9.1% | x
CC(C)CC(c1nnnn1Cc1cccs1)N1CCN(c2nc3ccccc3s2)CC1 (stereo not drawn) | -24.4% | 11.7µM* | 0.8% | u | 0.6% | 7.1%
C/C(=N\NC(=O)c1c[nH]c2ccccc12)c1ccc2c(c1)OCO2 | x | u | 5.86µM* | x | -13.7% | x
Cc1ccc(-c2cc(C(=O)Nc3ccc4c(c3)OCCO4)c3ccccc3n2)cc1 | -11.6% | -90.9% | 23.3% | x | -11.4% | 23.9%
CC(=O)N1CCN(CC(=O)c2ccc(Br)cc2)CC1 | -0.6% | 0.5% | -7.4% | -12.1% | 1.0% | -62.9%

High-throughput results as filed in PubChem BioAssay.
